Source: PubChem (National Center for Advancing Translational Sciences (NCATS))
This is a sample that favours compounds with a hit; in the whole collection about 0.9% have one here.
A647 autofl: compound fluoresces in the A647 spectral region | 59,000 tested, under 10 active | Compound fluorescence, A647 channel (570/671 nm), Tris buffer | max dye-equivalent concentration, M;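 note: values scaled relative to a standard on each plate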
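Compound fluorescence was measured in 100 mM Tris buffer, pH 8.0, after 15 min at room temperature, using 570 nm excitation and 671 nm emission filters. Signal was normalized to a per-plate Alexa 647 standard curve and expressed as dye-equivalent concentration at each compound concentration.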
Rhodamine fluor: compound autofluorescence in rhodamine spectral region | AID 594 | 59,000 compounds, 0.05% hits | Rhodamine-region fluorescence, 547/598 nm, Tris buffer; stronger effect = higher value | max dye-equivalent concentration, M; in the data active = max dye-equivalent concentration above about 11 nM; inconclusive = between about 1.1 nM and that limit
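A six-point rhodamine series on each plate calibrates the signal. Compounds sit in 100 mM Tris (pH 8.0) for 15 min at ambient temperature before imaging through 547 nm/598 nm filters.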
A488 fluor: compound fluoresces in the A488 spectral region; AID 591; compound autofluorescence, A488 spectral region, dye equivalency; Compound Type: qHTS ECL - MLSMR; 59,000 compounds, 0.1% hits; max dye equivalency, M
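Read-out: relative fluorescence at 480/540 nm, expressed as Alexa 488 dye-equivalent concentration from a six-point A488 standard included per plate. Conditions: 100 mM Tris, pH 8.0; 15 min incubation, room temperature.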
Resorufin autofl: compounds fluorescent in resorufin spectral region; Compound fluorescence, resorufin region 547/598 nm, buffer; stronger effect = higher value; max dye-equivalent concentration, M; 59,000 compounds, 0.04% hits; AID 588
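Read-out: intrinsic compound fluorescence at ex 547/em 598 nm after 15 min at RT in pH 8.0 Tris (100 mM). Values expressed as resorufin-equivalent concentration from per-plate standard series.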
TexasRed autofl: compound fluoresces in the Texas Red spectral region; 59,000 compounds, 0.06% hits; max dye-equivalent concentration, M; Compound fluorescence, Texas Red channel, 547/618 nm; stronger effect = higher value; in the data active = max dye-equivalent concentration above about 10 nM; inconclusive = between about 1.1 nM and that limit
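Compound fluorescence was read after 15 min at room temperature in 100 mM Tris, pH 8.0, using 547 nm excitation and 618 nm emission across a concentration series. It was expressed as Texas Red dye-equivalent concentration from an on-plate standard curve.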
Fluorescein fluor: compound fluoresces in the fluorescein spectral region | Compound autofluorescence, 480/540 nm, fluorescein-equivalent; stronger effect = higher value | max fluorescein-equivalent concentration, M | 59,000 compounds, 0.91% hits; in the data active = max fluorescein-equivalent concentration above about 10 nM; inconclusive = between about 1.1 nM and that limit
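Compounds (23 nL) in 100 mM Tris pH 8.0, 15 min at room temperature, then fluorescence read at 480 nm excitation/540 nm emission. Signal converted to fluorescein-equivalent concentration from an on-plate fluorescein standard curve.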
* hit, by the source's call. Unless noted, the rule behind the calls is not given here.

For COc1nccc(Nc2ccccc2)c1C#N the results were A647 autofl 1.7e-08, Rhodamine fluor inactive, A488 fluor inactive, Resorufin autofl inactive, TexasRed autofl inconclusive and Fluorescein fluor inconclusive.
For O=c1oc2c(CN3CCCCCC3)c(O)ccc2cc1-c1nc2ccccc2[nH]1 the results were A647 autofl 1e-09, Rhodamine fluor inactive, A488 fluor 1.4e-07M*, Resorufin autofl inactive, TexasRed autofl inactive and Fluorescein fluor 3e-06M*.
`CCNc1ncc2nc(-c3cn(C)c4ccccc34)c(=O)n(-c3ccccc3)c2n1` gave A647 autofl 5.4e-09, Rhodamine fluor inactive, A488 fluor inactive, Resorufin autofl inactive, TexasRed autofl inactive and Fluorescein fluor 1.1e-08M*.
Screening O=C(CCN1C(=O)C2C3C=CC(C3)C2C1=O)Nc1ccc2c(c1)OCO2 (stereo not given) returned A647 autofl 2.3e-08, Rhodamine fluor inactive, A488 fluor inactive, Resorufin autofl inactive, TexasRed autofl inactive and Fluorescein fluor inactive.
Screening COc1ccc(S(=O)(=O)C(C#N)c2nc3ccccc3nc2N2CCCCC2)cc1 (stereo not given) returned A647 autofl 5.4e-09, Rhodamine fluor inactive, A488 fluor inactive, Resorufin autofl inactive, TexasRed autofl inactive and Fluorescein fluor inconclusive.
Screening COC(=O)c1c(NC(=O)c2ccc(S(=O)(=O)N3CCOCC3)cc2)sc2c1CCN(C)C2 returned A647 autofl 9.4e-09, Rhodamine fluor inactive, A488 fluor inactive, Resorufin autofl inactive, TexasRed autofl inconclusive and Fluorescein fluor inactive.
Screening COCCn1c(=O)c(-c2cccc(C#N)c2)nc2cnc(Nc3ccccc3)nc21 returned A647 autofl 1.9e-08, Rhodamine fluor inactive, A488 fluor inactive, Resorufin autofl inactive, TexasRed autofl inactive and Fluorescein fluor inconclusive.
For Cc1ccc(N2C(=O)C3C(C2=O)C(C(=O)c2ccc(Cl)cc2)N2CCCC32)cc1 (stereo not given) the results were A647 autofl 3.5e-08, Rhodamine fluor inactive, A488 fluor inconclusive, Resorufin autofl inactive, TexasRed autofl inactive and Fluorescein fluor 3.1e-08M*.
For CCCCNC(=O)C(C#N)c1nc2ccccc2nc1N1CCCC1 (stereo not given) the results were A647 autofl 1e-09, Rhodamine fluor inactive, A488 fluor 1.2e-08M*, Resorufin autofl inactive, TexasRed autofl inactive and Fluorescein fluor 2.3e-07M*.
Screening COc1ccc(CCN(Cc2cc3cc4c(cc3[nH]c2=O)OCO4)C(C)=O)cc1OC returned A647 autofl 5.3e-08, Rhodamine fluor inactive, A488 fluor inactive, Resorufin autofl inactive, TexasRed autofl inactive and Fluorescein fluor inconclusive.
`CCC(C)NC(=O)CC(c1ccc(OC)cc1)n1cccc1` (stereo not given) gave A647 autofl 2.8e-08, Rhodamine fluor inactive, A488 fluor inactive, Resorufin autofl inactive, TexasRed autofl inactive and Fluorescein fluor inactive.
Screening Cc1nnc2sc(-c3ccc(NC(=O)c4ccc(-c5ccc(Cl)cc5Cl)o4)cc3)nn12 returned A647 autofl 2.8e-08, Rhodamine fluor inconclusive, A488 fluor inactive, Resorufin autofl inconclusive, TexasRed autofl inconclusive and Fluorescein fluor 1.2e-08M*.
N#CC1=C(N)N2C(=C(C#N)C1c1ccccc1)Sc1ccccc12 (stereo not given) was read as A647 autofl 4.6e-08, Rhodamine fluor inactive, A488 fluor inconclusive, Resorufin autofl inactive, TexasRed autofl inactive and Fluorescein fluor 4.2e-08M*.
Screening Cn1c(=O)c(NCCO)c2c3c(cccc31)C(=O)c1ccccc1-2 returned A647 autofl 3.4e-09, Rhodamine fluor 8.5e-08M*, A488 fluor 1.3e-06M*, Resorufin autofl 5.2e-08M*, TexasRed autofl inconclusive and Fluorescein fluor 2.5e-05M*.
`O=C1CCN2C=Nc3cccc4ccc1c2c34` gave A647 autofl 5.7e-09, Rhodamine fluor inactive, A488 fluor 1.5e-07M*, Resorufin autofl inactive, TexasRed autofl inactive and Fluorescein fluor 2.8e-06M*.
Screening COc1ccc(NC(=O)[C@@H]2[C@@H]3C(=O)N(C4CCCCC4)C(=O)[C@@H]3C3c4ccccc4C=CN32)cc1 (stereo not given in full) returned A647 autofl 1.8e-09, Rhodamine fluor inactive, A488 fluor inactive, Resorufin autofl inactive, TexasRed autofl inactive and Fluorescein fluor inconclusive.
